In PubChem BioAssay (Tox21) one finds Potency data, which are given here for 38 compounds.

SMILES strings stand for the structures. Several values for one entry are separate records, joined by “and”; a condition that tells them apart may be missing. Equal values may be shown once. Results filed as inconclusive are left out. Entries that show only a call come without a potency. The source holds several records for some structures; these can differ, active in one and inactive in another. Activity calls are given as the source filed them. Unless noted, calls follow the shape of the full dose curve.
Potency is read from the fitted curve at half-maximal effect.

Sequence of Thyrotropin receptor (Homo sapiens) (P16473 whole entry, looked up): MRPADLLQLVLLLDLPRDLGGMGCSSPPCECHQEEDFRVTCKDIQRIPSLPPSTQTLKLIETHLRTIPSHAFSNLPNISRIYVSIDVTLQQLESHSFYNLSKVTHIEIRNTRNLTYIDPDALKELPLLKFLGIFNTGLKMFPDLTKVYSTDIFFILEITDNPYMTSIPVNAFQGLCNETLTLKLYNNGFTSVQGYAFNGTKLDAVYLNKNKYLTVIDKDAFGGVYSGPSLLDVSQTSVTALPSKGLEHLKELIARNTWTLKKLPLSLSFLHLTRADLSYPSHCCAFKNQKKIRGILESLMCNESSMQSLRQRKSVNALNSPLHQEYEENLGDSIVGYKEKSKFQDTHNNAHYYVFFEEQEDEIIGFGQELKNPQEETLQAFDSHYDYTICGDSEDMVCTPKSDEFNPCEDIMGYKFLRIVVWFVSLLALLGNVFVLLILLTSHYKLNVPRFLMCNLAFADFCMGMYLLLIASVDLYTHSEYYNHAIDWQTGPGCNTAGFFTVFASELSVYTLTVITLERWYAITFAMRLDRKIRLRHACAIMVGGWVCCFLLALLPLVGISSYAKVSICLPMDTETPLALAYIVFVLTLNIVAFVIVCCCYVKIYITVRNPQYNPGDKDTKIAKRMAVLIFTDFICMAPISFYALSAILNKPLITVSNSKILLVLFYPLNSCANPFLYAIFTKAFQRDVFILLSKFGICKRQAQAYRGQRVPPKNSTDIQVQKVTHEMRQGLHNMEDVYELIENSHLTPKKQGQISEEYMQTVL

Tested on in the first test: not listed separately
As to the kind of experiment: qHTS assay to identify small molecule agonists of the estrogen related receptor signaling pathway with the pleiotropic PPARgamma coactivator (PGC) from Tox21 10K library (AID 1224842; active = well fitted activation curve with a large enough effect in the repeat runs; also: nearly all actives have a fitted effect of over 15% in size). Conditions: PGC/ERR reporter cell line, luciferase ONE-Glo, 18 h; series mostly up to 92.4 µM. The method, boiled down: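 PGC/ERR reporter cell line, 2,000 cells per well, incubated 6 h at 37 C before 23 nL compound in DMSO was added. After 18 h at 37 C, One-Glo luminescence read following 30 min at room temperature.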
For `CC1COC(=O)O1` (stereo not given), the Potency entry is “inactive”. Regarding `c1cc(C(c2ccc(OCC3CO3)cc2)C(c2ccc(OCC3CO3)cc2)c2ccc(OCC3CO3)cc2)ccc1OCC1CO1` (stereo not given), the Potency result was “inactive”. The same measure, in the same setting: as for `CCCC(=O)c1ccccc1`, the entry is “inactive”; as for `CCN(CC)C(=S)SSC(=S)N(CC)CC`, “inactive”. Same read-out and setting: as for `CC(C)(C)c1ccc(O)c(C(C)(C)C)c1`, the entry is “inactive”; as for `CC(C)CCOC(=O)c1ccc(N(C)C)cc1`, 10.6 µM (active).

The next test has as its target Thyrotropin receptor (Homo sapiens) (UniProt P16473). As to the kind of experiment: qHTS assay to identify small molecule agonists of the thyroid stimulating hormone receptor (TSHR) signaling pathway (AID 1224843). Also: nearly all actives have a fitted effect of over 45% in size. Conditions: TSHR-HEK293 cells, cAMP HTRF, agonist mode, 30 min; series mostly up to 92.4 µM. The method, boiled down: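 HEK293/TSHR, 800 cells/well; cpd 30 min RT; add cAMP-d2 + anti-cAMP-cryptate, 1 h RT; fluorescence read on plate reader. 15-pt titration, n=3.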
On to `O=C(O)c1cn(-c2ccc(F)cc2)c2cc(N3CCNCC3)c(F)cc2c1=O`, for which the Potency entry is “inactive”. For the compound `O=C(Oc1ccccc1)c1ccccc1O`, the Potency entry is “inactive”. For the compound `CCN1CCCC1CNC(=O)c1cc(S(=O)(=O)CC)c(N)cc1OC` (stereo not given), the Potency entry was “inactive”. The same measure, in the same setting: next, `OCC(CO)N[C@H]1C[C@](O)(CO)[C@@H](O)[C@H](O)[C@H]1O`: “inactive”; `CCCCCCCCCCCCCC[P+](CCCC)(CCCC)CCCC`: “inactive”.

Turning to `O=C(O)c1cccc(C(=O)O)c1`, the Potency entry was “inactive”. Same read-out and setting: next, `CC(=O)N[C@@H](CS)C(=O)O`: “inactive”. On the same count and under the same terms, next, `CC1COC(=O)O1` (stereo not given): “inactive”; `c1cc(C(c2ccc(OCC3CO3)cc2)C(c2ccc(OCC3CO3)cc2)c2ccc(OCC3CO3)cc2)ccc1OCC1CO1` (stereo not given): “inactive”. Consider `NC(N)=NC(=O)Cc1c(Cl)cccc1Cl`, for which the Potency result is “inactive”. For the compound `CCCC(=O)c1ccccc1`, the Potency result is “inactive”. Still for that read-out and setting: next, `C=C(C)C1CC=C(C)C(OC(C)=O)C1` (stereo not given): “inactive”.

Consider `CC(C)(C)NCC(O)COc1ccccc1OCC1CCCO1` (stereo not given), for which the Potency result was “inactive”. In the case of `COC(=O)[C@H]1[C@H]2C[C@@H]3c4[nH]c5cc(OC)ccc5c4CCN3C[C@H]2C[C@@H](OC(=O)c2cc(OC)c(OC)c(OC)c2)[C@@H]1OC`, the Potency entry is “inactive”. Same read-out and setting: next, `c1ccc2n[nH]nc2c1`: “inactive”.

With `CC(=O)OCCOCCOCCOC(C)=O`, the Potency is 6.77 µM (active) and inactive.

With `COC(=O)/C=C/c1ccccc1`, the Potency result was “inactive”. For `Cc1scc2c1N(C(=O)CN1CCN(C)CC1)c1ccccc1NC2=O`, the Potency entry was “inactive”.

With `Oc1c(Cl)cc(Cl)c(Cl)c1Cc1c(O)c(Cl)cc(Cl)c1Cl`, the Potency is 15.3 µM (active) and inactive. `Nc1nc2ccccc2[nH]1`: the Potency result was “inactive”.

In the case of `NCCCCCC(=O)O`, the Potency entry is “inactive”.

As for `CCC(C)(C)C(=O)O[C@H]1C[C@@H](C)C=C2C=C[C@H](C)[C@H](CC[C@@H]3C[C@@H](O)CC(=O)O3)[C@H]21`, the Potency entry is “inactive”. Regarding `O=C(O)CCc1ccccc1`, the Potency result is “inactive”. On the same count and under the same terms, as for `OCCN1CCNCC1`, the entry is “inactive”; as for `CC(C)CCOC(=O)c1ccc(N(C)C)cc1`, “inactive”. Still for that read-out and setting: next, `Cc1cc(C2(c3cc(C)c(O)cc3C)OS(=O)(=O)c3ccccc32)c(C)cc1O`: “inactive”; `CCOC(=O)C(C)C(C)=O` (stereo not given): “inactive”; `CC(C)(C)c1cc(C(C)(C)C)c(O)c(C(C)(C)C)c1`: “inactive”. Still for that read-out and setting: as for `CCC[C@H](N[C@@H](C)C(=O)N1[C@H](C(=O)O)C[C@@H]2CCCC[C@@H]21)C(=O)OCC`, the entry is “inactive”; as for `CC(COc1ccccc1)N(CCCl)Cc1ccccc1` (stereo not given), 30.9 µM (active) and 43.3 µM (active) and 29.8 µM (active). For `O=C1CC2(CCCC2)CC(=O)N1CCCCN1CCN(c2ncccn2)CC1`, the Potency entry is “inactive”.

As for `O=c1n(CC2CO2)c(=O)n(CC2CO2)c(=O)n1CC1CO1` (stereo not given), the Potency result was “inactive”.

Tested on in another test: not listed separately
The test can be described thus: qHTS assay to identify small molecule agonists of the hypoxia (HIF-1) signaling pathway - cell viability counter screen (AID 1224844). Also: nearly all actives have a fitted effect of over 50% in size. Conditions: HRE-bla ME-180 viability, CellTiter-Glo luminescence, 17 h; series mostly up to 76.8 µM. The method, boiled down:
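Same wells as the HIF-1 reporter screen; ME-180 cells carrying HRE-bla, 17 hr treatment at 37C; CellTiter-Glo luminescence read after 30 min at room temperature.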
With `O=C(O)c1cn(-c2ccc(F)cc2)c2cc(N3CCNCC3)c(F)cc2c1=O`, the Potency entry is “inactive”. Same read-out and setting: as for `CCCCC(CC)COC(=O)CC(C(=O)OCC(CC)CCCC)S(=O)(=O)O` (stereo not given), the figure is 26.5 µM (active) and 21.9 µM (active); as for `NC(N)=Nc1nc(CSCC/C(N)=N/S(N)(=O)=O)cs1`, “inactive”; as for `O=C(Oc1ccccc1)c1ccccc1O`, “inactive”. Still for that read-out and setting: as for `CCN1CCCC1CNC(=O)c1cc(S(=O)(=O)CC)c(N)cc1OC` (stereo not given), the entry is “inactive”; as for `OCC(CO)N[C@H]1C[C@](O)(CO)[C@@H](O)[C@H](O)[C@H]1O`, “inactive”.

`O=C(O)c1cccc(C(=O)O)c1`: the Potency entry was “inactive”. `CC(=O)N[C@@H](CS)C(=O)O`: the Potency entry is “inactive”. `CC1COC(=O)O1` (stereo not given): the Potency result was “inactive”. For `NC(N)=NC(=O)Cc1c(Cl)cccc1Cl`, the Potency entry was “inactive”. For `COC(=O)[C@H]1[C@H]2C[C@@H]3c4[nH]c5cc(OC)ccc5c4CCN3C[C@H]2C[C@@H](OC(=O)c2cc(OC)c(OC)c(OC)c2)[C@@H]1OC`, the Potency was 24.5 µM (active) and 31.8 µM (active) and inactive. On to `COC(=O)/C=C/c1ccccc1`, for which the Potency entry was “inactive”. Turning to `Cc1scc2c1N(C(=O)CN1CCN(C)CC1)c1ccccc1NC2=O`, the Potency entry was “inactive”.

Turning to `Oc1c(Cl)cc(Cl)c(Cl)c1Cc1c(O)c(Cl)cc(Cl)c1Cl`, the Potency was 19.4 µM (active) and 19.5 µM (active). Regarding `Nc1nc2ccccc2[nH]1`, the Potency result was “inactive”. As to `CCN(CC)C(=S)SSC(=S)N(CC)CC`, the Potency was 355 nM (active) and inactive. Still for that read-out and setting: next, `NCCCCCC(=O)O`: “inactive”. As to `CC(C)(C)c1ccc(O)c(C(C)(C)C)c1`, the Potency was 43.5 µM (active). With `O=C(O)CCc1ccccc1`, the Potency entry was “inactive”. With `[Cl][In]([Cl])[Cl]`, the Potency result was “inactive”. In the case of `CC[C@H]1CN2CCc3cc(OC)c(OC)cc3[C@@H]2C[C@@H]1C[C@H]1NCCc2cc(OC)c(OC)cc21`, the Potency entry was “inactive”. On the same count and under the same terms, as for `CC(C)CCOC(=O)c1ccc(N(C)C)cc1`, the entry is “inactive”. For `Cc1cc(C2(c3cc(C)c(O)cc3C)OS(=O)(=O)c3ccccc32)c(C)cc1O`, the Potency result was “inactive”. Still for that read-out and setting: next, `CCC[C@H](N[C@@H](C)C(=O)N1[C@H](C(=O)O)C[C@@H]2CCCC[C@@H]21)C(=O)OCC`: “inactive”; `CC(COc1ccccc1)N(CCCl)Cc1ccccc1` (stereo not given): 49.5 µM (active) and inactive. `O=C1CC2(CCCC2)CC(=O)N1CCCCN1CCN(c2ncccn2)CC1`: the Potency was 4.36 µM (active) and inactive. For the compound `O=c1n(CC2CO2)c(=O)n(CC2CO2)c(=O)n1CC1CO1` (stereo not given), the Potency entry is “inactive”.
